How the values were obtained:
Assay in all cases: log2 ratio of Biotin-Ahx-Ub-VS probe labelling (fragment/DMSO); higher = less target engagement (more negative = stronger competition), active = hit call of the paper (q ≤ 0.05, log2 ratio ≤ -1)
Details in all cases: compound concentration: 200 uM; treatment time: 3 h
USP9X = USP9X (UniProt Q93008)
Method in brief: (§1)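 Labelled DUBs from HEK293T lysate were NeutrAvidin-enriched, digested with LysC and trypsin, and run by diaPASEF LC-MS/MS. Before that, each 495 µg sample in Tris/CHAPS/IGEPAL buffer with protease inhibitors was treated in triplicate with fragment at 200 µM or vehicle for 3 h, then with Biotin-Ahx-Ub-VS at 0.5 µM final for 1 h. Values are average log2 ratios of fragment over vehicle by unpaired t-test, based on global-median-normalised Spectronaut label-free quantities from proteins with ≥2 unique peptides.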

UniProt O00487 = biological target: UniProt O00487
Method in brief: as §1

UniProt O00507 = biological target: UniProt O00507
Method in brief: as §1

UniProt P51784 = biological target: UniProt P51784
Method in brief: as §1

UniProt Q5T2D3 = biological target: T1, UniProt Q5T2D3
T1 sequence (whole entry): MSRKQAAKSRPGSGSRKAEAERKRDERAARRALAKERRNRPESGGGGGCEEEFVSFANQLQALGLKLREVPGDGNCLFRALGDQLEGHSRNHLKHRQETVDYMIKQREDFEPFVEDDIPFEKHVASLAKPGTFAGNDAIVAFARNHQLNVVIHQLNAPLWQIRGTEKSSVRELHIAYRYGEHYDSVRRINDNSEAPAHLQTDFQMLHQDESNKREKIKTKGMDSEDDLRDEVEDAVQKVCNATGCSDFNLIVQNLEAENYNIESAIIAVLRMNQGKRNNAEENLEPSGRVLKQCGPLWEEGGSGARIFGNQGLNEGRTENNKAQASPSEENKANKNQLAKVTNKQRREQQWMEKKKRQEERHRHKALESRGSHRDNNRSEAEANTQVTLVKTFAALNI
Method in brief: as §1

UniProt Q8TE49 = biological target: T2, UniProt Q8TE49
T2 sequence (whole entry): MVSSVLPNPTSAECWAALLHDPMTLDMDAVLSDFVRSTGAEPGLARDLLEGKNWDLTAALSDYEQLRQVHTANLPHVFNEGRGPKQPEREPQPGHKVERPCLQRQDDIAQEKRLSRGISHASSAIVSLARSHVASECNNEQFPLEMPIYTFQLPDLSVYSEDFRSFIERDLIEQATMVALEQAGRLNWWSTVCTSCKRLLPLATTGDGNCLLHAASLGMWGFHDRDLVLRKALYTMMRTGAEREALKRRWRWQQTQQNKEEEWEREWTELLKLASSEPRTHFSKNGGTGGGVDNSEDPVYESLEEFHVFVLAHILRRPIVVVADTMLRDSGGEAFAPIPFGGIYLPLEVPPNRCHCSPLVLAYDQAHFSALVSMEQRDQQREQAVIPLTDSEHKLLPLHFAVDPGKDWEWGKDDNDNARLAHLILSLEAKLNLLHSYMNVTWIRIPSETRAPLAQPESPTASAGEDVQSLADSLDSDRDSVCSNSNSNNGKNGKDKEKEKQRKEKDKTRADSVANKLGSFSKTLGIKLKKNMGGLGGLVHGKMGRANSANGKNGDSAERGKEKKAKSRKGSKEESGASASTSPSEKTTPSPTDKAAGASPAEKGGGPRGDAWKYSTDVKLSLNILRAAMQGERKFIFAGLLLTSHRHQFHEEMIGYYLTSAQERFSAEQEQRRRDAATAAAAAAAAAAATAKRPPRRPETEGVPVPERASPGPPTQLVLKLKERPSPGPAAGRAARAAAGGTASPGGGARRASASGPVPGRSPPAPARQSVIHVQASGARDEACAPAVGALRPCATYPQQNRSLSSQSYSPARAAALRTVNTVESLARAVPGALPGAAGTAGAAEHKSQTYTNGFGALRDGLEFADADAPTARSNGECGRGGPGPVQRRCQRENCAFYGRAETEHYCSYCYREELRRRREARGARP
Method in brief: as §1

UniProt Q9P2H5 = biological target: T3, UniProt Q9P2H5
T3 sequence (whole entry): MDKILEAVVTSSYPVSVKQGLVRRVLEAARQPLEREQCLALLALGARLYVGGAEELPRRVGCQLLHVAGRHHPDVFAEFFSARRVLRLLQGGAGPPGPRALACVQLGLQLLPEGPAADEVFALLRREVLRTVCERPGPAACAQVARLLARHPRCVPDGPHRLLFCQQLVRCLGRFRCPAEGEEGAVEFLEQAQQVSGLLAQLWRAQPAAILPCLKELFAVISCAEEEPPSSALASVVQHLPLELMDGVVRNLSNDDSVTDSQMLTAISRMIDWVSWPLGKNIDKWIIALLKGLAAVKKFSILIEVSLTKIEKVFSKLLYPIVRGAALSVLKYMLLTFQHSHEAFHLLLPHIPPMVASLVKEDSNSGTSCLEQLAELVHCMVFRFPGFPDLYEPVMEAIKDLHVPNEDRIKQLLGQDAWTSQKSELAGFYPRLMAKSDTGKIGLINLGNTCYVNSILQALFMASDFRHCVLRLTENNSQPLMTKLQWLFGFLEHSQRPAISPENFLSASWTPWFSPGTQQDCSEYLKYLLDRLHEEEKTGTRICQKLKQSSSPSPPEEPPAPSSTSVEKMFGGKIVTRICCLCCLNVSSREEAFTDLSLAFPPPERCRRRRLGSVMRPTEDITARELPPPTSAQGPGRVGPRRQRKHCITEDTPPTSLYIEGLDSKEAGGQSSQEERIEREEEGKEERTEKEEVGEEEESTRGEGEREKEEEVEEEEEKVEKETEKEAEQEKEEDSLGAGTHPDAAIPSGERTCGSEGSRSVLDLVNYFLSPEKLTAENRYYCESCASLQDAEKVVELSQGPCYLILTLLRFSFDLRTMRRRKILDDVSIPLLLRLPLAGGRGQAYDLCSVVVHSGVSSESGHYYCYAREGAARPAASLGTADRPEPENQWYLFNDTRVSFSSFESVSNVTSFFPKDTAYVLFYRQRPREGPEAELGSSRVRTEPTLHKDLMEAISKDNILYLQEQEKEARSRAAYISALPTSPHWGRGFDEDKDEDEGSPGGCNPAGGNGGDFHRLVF
Method in brief: as §1

UniProt Q9UGI0 = biological target: T4, UniProt Q9UGI0
T4 sequence (whole entry): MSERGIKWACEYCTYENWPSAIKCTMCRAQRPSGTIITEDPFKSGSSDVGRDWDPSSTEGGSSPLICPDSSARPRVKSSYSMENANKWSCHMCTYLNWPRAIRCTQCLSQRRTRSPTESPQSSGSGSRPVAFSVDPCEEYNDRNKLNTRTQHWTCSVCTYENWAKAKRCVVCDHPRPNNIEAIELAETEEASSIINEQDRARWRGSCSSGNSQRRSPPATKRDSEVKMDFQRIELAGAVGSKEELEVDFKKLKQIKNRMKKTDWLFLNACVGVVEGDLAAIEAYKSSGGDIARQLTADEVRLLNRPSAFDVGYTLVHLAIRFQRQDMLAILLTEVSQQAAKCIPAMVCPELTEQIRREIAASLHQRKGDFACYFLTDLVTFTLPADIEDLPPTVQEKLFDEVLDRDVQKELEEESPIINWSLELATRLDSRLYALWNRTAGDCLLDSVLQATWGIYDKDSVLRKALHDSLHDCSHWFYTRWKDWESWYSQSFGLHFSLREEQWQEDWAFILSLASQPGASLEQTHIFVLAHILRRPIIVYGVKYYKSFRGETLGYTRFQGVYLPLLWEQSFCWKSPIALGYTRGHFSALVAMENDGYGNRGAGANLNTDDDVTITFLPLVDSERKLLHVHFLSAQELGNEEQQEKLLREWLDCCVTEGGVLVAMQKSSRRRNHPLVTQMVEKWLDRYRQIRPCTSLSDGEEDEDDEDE
Method in brief: as §1

YOD1 = biological target: T5, YOD1 (UniProt Q5VVQ6)
T5 sequence (whole entry): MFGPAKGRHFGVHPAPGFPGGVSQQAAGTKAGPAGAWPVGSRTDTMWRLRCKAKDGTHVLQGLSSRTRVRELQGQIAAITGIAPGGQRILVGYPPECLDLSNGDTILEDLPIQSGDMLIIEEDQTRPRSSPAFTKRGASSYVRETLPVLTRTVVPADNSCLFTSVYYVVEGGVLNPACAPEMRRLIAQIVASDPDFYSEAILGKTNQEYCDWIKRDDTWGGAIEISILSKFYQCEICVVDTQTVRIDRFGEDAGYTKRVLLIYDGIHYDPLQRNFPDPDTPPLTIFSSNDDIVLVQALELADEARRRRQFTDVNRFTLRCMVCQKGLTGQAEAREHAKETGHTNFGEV
Method in brief: as §1

Measured: log2 ratio of Biotin-Ahx-Ub-VS probe labelling

USP9X, sequence (Q93008 whole entry, the tested form may be a part): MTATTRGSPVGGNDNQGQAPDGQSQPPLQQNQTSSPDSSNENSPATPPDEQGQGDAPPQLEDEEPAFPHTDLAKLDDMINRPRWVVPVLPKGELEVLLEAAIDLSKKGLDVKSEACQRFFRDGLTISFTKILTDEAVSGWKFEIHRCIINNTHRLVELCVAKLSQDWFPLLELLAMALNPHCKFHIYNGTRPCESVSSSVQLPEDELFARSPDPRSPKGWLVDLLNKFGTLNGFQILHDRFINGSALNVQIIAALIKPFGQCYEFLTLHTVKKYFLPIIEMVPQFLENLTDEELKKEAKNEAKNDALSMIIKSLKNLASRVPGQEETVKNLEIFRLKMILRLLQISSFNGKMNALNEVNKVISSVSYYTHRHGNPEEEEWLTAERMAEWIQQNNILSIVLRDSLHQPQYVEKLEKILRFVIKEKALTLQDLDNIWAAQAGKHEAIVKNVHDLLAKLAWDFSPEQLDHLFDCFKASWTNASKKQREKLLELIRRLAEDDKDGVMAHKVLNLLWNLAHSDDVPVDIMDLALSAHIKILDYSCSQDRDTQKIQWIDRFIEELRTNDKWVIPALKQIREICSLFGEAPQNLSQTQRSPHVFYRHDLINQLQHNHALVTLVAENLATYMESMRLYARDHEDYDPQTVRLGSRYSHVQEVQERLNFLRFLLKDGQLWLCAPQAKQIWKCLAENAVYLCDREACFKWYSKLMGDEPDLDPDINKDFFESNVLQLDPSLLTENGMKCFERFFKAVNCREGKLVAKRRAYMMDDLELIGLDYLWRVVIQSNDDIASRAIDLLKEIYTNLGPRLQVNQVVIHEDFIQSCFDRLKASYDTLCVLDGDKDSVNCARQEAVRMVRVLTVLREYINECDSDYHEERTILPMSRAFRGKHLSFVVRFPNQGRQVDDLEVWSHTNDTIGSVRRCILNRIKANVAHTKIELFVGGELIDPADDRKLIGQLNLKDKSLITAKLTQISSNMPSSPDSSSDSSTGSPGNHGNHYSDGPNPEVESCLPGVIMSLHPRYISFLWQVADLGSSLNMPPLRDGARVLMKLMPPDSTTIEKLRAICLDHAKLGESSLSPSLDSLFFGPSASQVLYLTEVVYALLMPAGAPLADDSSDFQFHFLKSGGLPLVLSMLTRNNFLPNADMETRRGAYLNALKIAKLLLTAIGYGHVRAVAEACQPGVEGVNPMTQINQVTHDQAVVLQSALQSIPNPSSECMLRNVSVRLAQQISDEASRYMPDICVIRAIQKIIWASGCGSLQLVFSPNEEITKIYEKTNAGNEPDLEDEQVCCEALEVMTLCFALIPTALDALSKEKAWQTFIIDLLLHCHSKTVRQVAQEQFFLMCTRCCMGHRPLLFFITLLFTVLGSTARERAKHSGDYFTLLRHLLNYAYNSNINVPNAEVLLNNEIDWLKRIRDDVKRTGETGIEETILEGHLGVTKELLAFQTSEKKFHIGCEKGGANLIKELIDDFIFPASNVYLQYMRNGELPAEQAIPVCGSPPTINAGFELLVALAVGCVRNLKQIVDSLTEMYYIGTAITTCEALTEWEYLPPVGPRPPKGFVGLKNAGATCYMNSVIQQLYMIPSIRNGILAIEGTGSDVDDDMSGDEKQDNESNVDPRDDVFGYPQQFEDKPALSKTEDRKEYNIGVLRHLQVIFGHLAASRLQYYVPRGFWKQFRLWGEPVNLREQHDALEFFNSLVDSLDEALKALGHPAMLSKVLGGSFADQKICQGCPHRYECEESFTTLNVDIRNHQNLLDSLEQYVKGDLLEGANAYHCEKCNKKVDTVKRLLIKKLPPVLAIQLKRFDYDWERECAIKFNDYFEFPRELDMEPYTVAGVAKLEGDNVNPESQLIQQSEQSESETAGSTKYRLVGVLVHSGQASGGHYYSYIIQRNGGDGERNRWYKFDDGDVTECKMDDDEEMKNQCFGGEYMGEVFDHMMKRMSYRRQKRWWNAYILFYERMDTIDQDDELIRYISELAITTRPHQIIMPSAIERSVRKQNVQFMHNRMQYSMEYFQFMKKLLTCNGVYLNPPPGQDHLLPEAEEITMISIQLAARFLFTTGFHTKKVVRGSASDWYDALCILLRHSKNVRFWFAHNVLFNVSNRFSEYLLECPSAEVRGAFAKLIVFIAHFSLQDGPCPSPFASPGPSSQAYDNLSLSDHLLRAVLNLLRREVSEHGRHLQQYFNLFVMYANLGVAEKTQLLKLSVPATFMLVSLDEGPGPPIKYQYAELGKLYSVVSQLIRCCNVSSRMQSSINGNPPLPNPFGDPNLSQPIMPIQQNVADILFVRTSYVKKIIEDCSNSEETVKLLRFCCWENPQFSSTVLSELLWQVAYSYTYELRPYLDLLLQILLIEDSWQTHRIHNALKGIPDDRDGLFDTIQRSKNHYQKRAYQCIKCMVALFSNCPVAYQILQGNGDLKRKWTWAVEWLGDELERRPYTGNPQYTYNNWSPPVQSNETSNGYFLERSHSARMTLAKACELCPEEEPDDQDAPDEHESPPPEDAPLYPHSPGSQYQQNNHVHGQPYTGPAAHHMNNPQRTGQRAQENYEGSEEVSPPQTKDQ
UniProt O00507, sequence (O00507 whole entry): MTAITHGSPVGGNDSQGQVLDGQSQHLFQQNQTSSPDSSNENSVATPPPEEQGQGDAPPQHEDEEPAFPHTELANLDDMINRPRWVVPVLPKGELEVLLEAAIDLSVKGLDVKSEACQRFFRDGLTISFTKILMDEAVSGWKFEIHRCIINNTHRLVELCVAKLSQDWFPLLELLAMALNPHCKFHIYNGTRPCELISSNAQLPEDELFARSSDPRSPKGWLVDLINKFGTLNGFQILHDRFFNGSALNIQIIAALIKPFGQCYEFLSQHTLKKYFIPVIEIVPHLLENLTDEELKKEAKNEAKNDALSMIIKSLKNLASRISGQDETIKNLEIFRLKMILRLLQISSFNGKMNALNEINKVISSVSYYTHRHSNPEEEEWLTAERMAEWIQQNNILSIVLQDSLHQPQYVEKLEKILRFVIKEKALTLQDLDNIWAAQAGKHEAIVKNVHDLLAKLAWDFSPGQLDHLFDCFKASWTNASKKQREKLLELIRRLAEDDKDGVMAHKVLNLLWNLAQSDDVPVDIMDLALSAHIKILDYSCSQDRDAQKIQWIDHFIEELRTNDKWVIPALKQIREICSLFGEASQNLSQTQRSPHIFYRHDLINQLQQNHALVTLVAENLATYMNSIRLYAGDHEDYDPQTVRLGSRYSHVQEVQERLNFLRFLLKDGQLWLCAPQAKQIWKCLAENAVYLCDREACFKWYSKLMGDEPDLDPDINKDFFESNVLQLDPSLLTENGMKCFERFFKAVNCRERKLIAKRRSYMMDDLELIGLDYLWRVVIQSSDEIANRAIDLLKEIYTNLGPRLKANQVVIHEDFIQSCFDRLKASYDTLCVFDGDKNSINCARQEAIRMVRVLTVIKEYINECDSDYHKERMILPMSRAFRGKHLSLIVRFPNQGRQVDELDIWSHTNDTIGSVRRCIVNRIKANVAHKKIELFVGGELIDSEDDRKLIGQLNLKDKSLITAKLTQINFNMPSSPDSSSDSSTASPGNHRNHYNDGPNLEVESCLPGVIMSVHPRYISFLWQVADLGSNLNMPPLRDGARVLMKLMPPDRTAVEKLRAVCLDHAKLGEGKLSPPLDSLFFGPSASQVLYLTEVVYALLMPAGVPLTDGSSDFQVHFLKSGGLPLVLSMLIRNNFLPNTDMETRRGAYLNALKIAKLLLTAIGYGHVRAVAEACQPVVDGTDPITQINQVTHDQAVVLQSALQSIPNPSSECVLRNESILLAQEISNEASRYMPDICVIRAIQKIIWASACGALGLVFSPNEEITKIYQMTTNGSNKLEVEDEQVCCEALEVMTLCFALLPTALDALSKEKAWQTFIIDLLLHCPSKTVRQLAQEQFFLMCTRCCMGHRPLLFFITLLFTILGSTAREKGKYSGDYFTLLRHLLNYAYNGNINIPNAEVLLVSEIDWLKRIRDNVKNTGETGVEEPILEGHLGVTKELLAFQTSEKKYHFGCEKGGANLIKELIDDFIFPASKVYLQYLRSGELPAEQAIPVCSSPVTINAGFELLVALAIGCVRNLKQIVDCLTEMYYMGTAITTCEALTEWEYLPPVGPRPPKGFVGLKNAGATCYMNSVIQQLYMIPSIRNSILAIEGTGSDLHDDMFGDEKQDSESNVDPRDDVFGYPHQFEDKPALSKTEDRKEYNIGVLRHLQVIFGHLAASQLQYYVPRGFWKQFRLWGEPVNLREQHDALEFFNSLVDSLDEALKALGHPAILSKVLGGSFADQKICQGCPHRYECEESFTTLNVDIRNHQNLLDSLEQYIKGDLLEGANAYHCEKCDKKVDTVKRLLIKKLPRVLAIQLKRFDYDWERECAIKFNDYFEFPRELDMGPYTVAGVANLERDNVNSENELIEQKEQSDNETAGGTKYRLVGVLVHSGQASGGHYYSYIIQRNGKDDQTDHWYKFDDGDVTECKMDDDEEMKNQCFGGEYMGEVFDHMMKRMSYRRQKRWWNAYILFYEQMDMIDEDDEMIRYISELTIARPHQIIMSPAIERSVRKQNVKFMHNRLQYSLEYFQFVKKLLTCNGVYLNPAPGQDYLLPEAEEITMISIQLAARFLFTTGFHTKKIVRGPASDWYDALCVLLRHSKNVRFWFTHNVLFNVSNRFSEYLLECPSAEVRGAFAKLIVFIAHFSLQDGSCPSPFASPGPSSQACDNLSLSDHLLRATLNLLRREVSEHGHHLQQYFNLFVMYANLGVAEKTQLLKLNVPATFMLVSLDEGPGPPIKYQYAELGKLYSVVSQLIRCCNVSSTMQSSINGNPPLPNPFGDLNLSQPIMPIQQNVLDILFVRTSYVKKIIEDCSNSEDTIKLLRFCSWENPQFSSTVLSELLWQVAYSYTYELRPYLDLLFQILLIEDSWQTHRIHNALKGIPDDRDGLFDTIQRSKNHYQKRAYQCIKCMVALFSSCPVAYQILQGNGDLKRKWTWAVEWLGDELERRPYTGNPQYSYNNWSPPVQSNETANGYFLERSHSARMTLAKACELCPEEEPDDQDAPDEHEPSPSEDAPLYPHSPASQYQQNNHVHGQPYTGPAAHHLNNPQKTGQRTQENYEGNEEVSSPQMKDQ

Cl.O=C(CCl)NCc1cc2c(nc1O)CCCC2
inactive: USP9X -0.309 | UniProt O00487 -0.0291 | UniProt O00507 -0.0624 | UniProt P51784 0.0791 | UniProt Q5T2D3 -0.333 | UniProt Q8TE49 -0.515 | UniProt Q9P2H5 -0.244 | UniProt Q9UGI0 -0.421 | YOD1 -0.158
